Data on eight compounds can be found in PubChem BioAssay (NCI).

About 83,000 compounds went through this panel and 20% of them were active in at least one assay; those are over-represented in the sample as a whole.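 Cell lines were cultured in 96-well plates, exposed to a single compound concentration, and assessed for percent growth 48 hours later.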 A number with no mark means an inactive call. Calls of active or inactive are those of the source. The calls were made as follows: active = growth percent below 10; inactive = the rest.

Test systems include HCT-15 colon; HT29 colon; SNB-19 CNS; U251 CNS; PC-3 prostate; SK-MEL-5 melanoma; UACC-62 melanoma; LOX IMVI melanoma; SK-MEL-28 melanoma; SK-MEL-2 melanoma; EKVX NSCLC; SN12C renal; UO-31 renal; TK-10 renal; ACHN renal; A498 renal; CCRF-CEM leukemia; MOLT-4 leukemia; CAKI-1 renal.
Holding throughout (assay): NCI-60 one-dose screen, 48 h (100 = growth as untreated, 0 = no growth, -100 = all killed)
Conditions in all cases: 10 µM unless noted

Consider `CCCCOc1ccc(/C=C2/SC(N3CCCC3)=NC2=O)cc1`, for which the growth in the assay on HCT-15 colon was 97.2%; in the assay on HT29 colon, 94.6%; with SNB-19 CNS, 92.8%; in the assay with U251 CNS, 84.6%; in the assay on PC-3 prostate, 88.7%; in the assay on SK-MEL-5 melanoma, 95.2%. Further, the growth in the assay on UACC-62 melanoma was 87.4%; with LOX IMVI melanoma, 96.2%; in the assay on SK-MEL-28 melanoma, 101%; in the assay on SK-MEL-2 melanoma it was 105%; in the assay on EKVX NSCLC it was 94.5%; with SN12C renal, 87.3%. In addition, the growth in the assay on UO-31 renal was 82.4%; in the assay on TK-10 renal, 103%; in the assay with ACHN renal it was 103%; in the assay on A498 renal, 91.3%; in the assay with CCRF-CEM leukemia, 84.3%; with MOLT-4 leukemia, 95.6%.

For the compound `Nc1nnc(-c2ccc3ccccc3c2O)o1`, the growth in the assay with HCT-15 colon is 78.6%; in the assay on HT29 colon, 105%; in the assay on SNB-19 CNS, 97.1%; with U251 CNS it was 90.4%; with PC-3 prostate, 82.8%; with SK-MEL-5 melanoma it was 94.8%. In addition, the growth in the assay with UACC-62 melanoma was 97.5%; in the assay on LOX IMVI melanoma, 85.3%; in the assay with SK-MEL-28 melanoma, 97.8%; in the assay on SK-MEL-2 melanoma, 97.9%; with SN12C renal it was 95.9%; in the assay on UO-31 renal it was 61.5%. Also, the growth in the assay on TK-10 renal was 128%; with ACHN renal, 91.7%; with CAKI-1 renal, 96.8%; with A498 renal, 103%; in the assay on CCRF-CEM leukemia, 88.7%; with MOLT-4 leukemia it was 75.5%.

Take `COc1ccc(C2=Nn3c(nnc3-n3nc(C)cc3C)SC2)cc1`: the growth in the assay with HCT-15 colon is 17.1%; with HT29 colon, -17% (active); in the assay on SNB-19 CNS, 46%; in the assay on U251 CNS it was 15.5%; with PC-3 prostate, 9.91% (active); with SK-MEL-5 melanoma, 0.149% (active). Moreover, the growth is 39.5% in the assay with UACC-62 melanoma; 26.9% in the assay with LOX IMVI melanoma; 54.8% in the assay on SK-MEL-28 melanoma; 16.8% in the assay on SK-MEL-2 melanoma; 33.2% in the assay with SN12C renal; 45.8% in the assay with UO-31 renal. Also, the growth is 49% in the assay with TK-10 renal; 35.6% with ACHN renal; 53.1% in the assay on CAKI-1 renal; -8.89% (active) in the assay on A498 renal; 6.66% (active) in the assay on CCRF-CEM leukemia.

Turning to `Cc1cc(C2=NNC(=O)Cc3cc4c(cc32)OCCO4)cc(C)c1N`, the growth in the assay on HCT-15 colon is 31.7%; with HT29 colon it was 7.97% (active); in the assay with SNB-19 CNS it was 48%; with U251 CNS it was 36.6%; in the assay with PC-3 prostate it was 49.1%; in the assay on SK-MEL-5 melanoma, 10.2%. The growth in the assay with UACC-62 melanoma is 44.1%; in the assay with LOX IMVI melanoma, 39.7%; with SK-MEL-28 melanoma, 42.3%; in the assay on EKVX NSCLC it was 59.6%; in the assay with SN12C renal it was 43.6%; in the assay on UO-31 renal, 40%. Besides, the growth is 60.6% in the assay with TK-10 renal; 48.7% in the assay on ACHN renal; 40.4% in the assay with CAKI-1 renal; 24.2% in the assay on A498 renal; 52.2% with MOLT-4 leukemia.

Turning to `Cc1cc(C)n(-c2nnc3n2N=C(c2ccc(-c4ccccc4)cc2)CS3)n1`, the growth with HCT-15 colon was 36%; in the assay with HT29 colon, 6.89% (active); in the assay on SNB-19 CNS, 66.9%; in the assay with U251 CNS, 37.3%; in the assay with PC-3 prostate it was 36.4%; in the assay with SK-MEL-5 melanoma it was 28.2%. The growth in the assay on UACC-62 melanoma was 40.5%; in the assay on LOX IMVI melanoma, 35.2%; in the assay on SK-MEL-28 melanoma, 52.7%; in the assay with SK-MEL-2 melanoma, -12.1% (active); with SN12C renal, 53.4%; in the assay on UO-31 renal it was 46.6%. The growth in the assay with TK-10 renal was 50.6%; in the assay with ACHN renal, 54.8%; with CAKI-1 renal, 52.8%; in the assay with A498 renal, 20.4%; in the assay on MOLT-4 leukemia it was 28.5%.

For the compound `COc1cc(-c2nn(-c3cccc(NC(=O)c4ccc(Cl)c(C(F)(F)F)c4)c3)cc2-c2ccncc2)ccc1Cl`, the growth is 51.7% with HCT-15 colon; 50.1% in the assay with HT29 colon; 66% in the assay with SNB-19 CNS; 32.5% in the assay with U251 CNS; 18.6% with PC-3 prostate; 17.5% with SK-MEL-5 melanoma. For the same compound, the growth in the assay on UACC-62 melanoma is 32.8%; in the assay on LOX IMVI melanoma it was 32.2%; in the assay with SK-MEL-28 melanoma, 41.6%; with SK-MEL-2 melanoma it was 18.9%; in the assay on SN12C renal, 57.3%; with UO-31 renal it was 37.1%. In addition, the growth with TK-10 renal is 69.5%; in the assay with ACHN renal, 39.1%; with CAKI-1 renal, 61.1%; in the assay on A498 renal it was 11.8%; with CCRF-CEM leukemia, 12.4%; in the assay on MOLT-4 leukemia, 20.3%.

Take `O=C(Nc1ccncc1)C(=O)c1cn(S(=O)(=O)c2ccc(Br)cc2)c2ccccc12`: the growth in the assay with HCT-15 colon was 31%; in the assay on HT29 colon, 11.6%; in the assay on SNB-19 CNS, 64.6%; in the assay with U251 CNS it was 42.7%; in the assay with PC-3 prostate, 68.4%; with SK-MEL-5 melanoma, 14.5%. The growth in the assay with UACC-62 melanoma was 38.3%; with LOX IMVI melanoma, 41.6%; in the assay on SK-MEL-28 melanoma, 60.6%; with EKVX NSCLC, 44.5%; in the assay with SN12C renal, 46.3%; with UO-31 renal, 52.7%. Besides, the growth in the assay with TK-10 renal is 98.2%; in the assay on ACHN renal, 58%; in the assay with CAKI-1 renal, 40.6%; in the assay with A498 renal, 47.3%; in the assay with MOLT-4 leukemia, 44.3%.

Consider `O=C(Nc1ccncc1)C(=O)c1cn(S(=O)(=O)c2ccc(Oc3ccccc3)cc2)c2ccccc12`, for which the growth with HCT-15 colon is 88.6%; in the assay with HT29 colon it was 101%; in the assay with SNB-19 CNS, 98.6%; in the assay with U251 CNS, 94%; with PC-3 prostate, 85.7%; with SK-MEL-5 melanoma, 98.2%. Moreover, the growth is 79.1% in the assay with UACC-62 melanoma; 91.3% in the assay on LOX IMVI melanoma; 110% in the assay on SK-MEL-28 melanoma; 42.3% in the assay with EKVX NSCLC; 84.9% in the assay with SN12C renal; 62.3% in the assay on UO-31 renal. Besides, the growth with TK-10 renal is 102%; in the assay with ACHN renal, 86.3%; in the assay on CAKI-1 renal it was 57%; in the assay on A498 renal it was 34.7%.
